High-throughput results: PubChem BioAssay, several laboratories
Sampled rows, rich in hits. Any-hit rate of the full collection: about 27%.
sEH inhibitor – soluble epoxide hydrolase (human) inhibition; inhibition, % at 2 µM; recombinant human sEH enzymatic activity assay; actives 0.34% (n = 91,000); P34913; in the data active means inhibition above about 80%
Target sequence (P34913 whole entry, looked up): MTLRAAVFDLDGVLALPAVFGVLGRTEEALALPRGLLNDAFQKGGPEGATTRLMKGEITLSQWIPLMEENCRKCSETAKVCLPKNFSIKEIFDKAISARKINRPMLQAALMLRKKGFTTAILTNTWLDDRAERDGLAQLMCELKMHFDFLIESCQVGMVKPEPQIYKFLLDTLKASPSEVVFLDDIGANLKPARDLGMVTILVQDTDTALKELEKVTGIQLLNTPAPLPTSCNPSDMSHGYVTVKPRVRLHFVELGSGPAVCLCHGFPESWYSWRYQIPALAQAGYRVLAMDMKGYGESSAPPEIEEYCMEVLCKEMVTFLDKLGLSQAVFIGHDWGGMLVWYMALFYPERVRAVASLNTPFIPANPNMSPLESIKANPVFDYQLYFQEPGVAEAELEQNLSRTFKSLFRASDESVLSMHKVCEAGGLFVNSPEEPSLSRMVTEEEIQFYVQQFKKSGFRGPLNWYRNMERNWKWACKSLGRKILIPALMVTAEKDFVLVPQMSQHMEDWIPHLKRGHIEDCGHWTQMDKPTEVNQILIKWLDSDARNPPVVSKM
CYP2C19 act – increases human CYP2C19 enzyme activity; recombinant CYP2C19, luciferin-H EGE luminescence; active compounds read high; 0 = fully inhibited enzyme, 1 = untreated enzyme; activation factor at 5 µM; 96,000 tested, under 10 active;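 active means activation factor of at least 2 at 5 µM in the primary screen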;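 further: 0 = wells with 2.5 mM tranylcypromine and 1 = vehicle-only wells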
sEH activator – activators of human soluble epoxide hydrolase; purified human sEH enzymatic activity, activator screen; activation, % at 2 µM; actives 0.04% (n = 91,000); AID 717; in the data active means activation above about 37%
CYP2C9 inhib – inhibitors of human CYP2C9; P11712; AID 777; actives 20% (n = 96,000); inhibition, % at 5 µM; CYP2C9 Supersomes, luciferin-H conversion, luminescence;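 active means blocking of liver enzyme CYP2C9 beyond about 50% at 5 µM, limit read from the data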
CYP2C9 activ – increases human cytochrome P450 2C9 activity. P11712. actives 1.4% (n = 96,000). activation factor at 5 µM. recombinant CYP2C9, luciferin-H conversion, luminescence; active compounds read high; factor 1 = untreated enzyme, 0 = blocked;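 active means activation factor of 2 or more for CYP2C9 at a 5 µM dose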;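 further: 0 = sulfaphenazole-blocked wells and 1 = vehicle-only wells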
CYP2C19 inh – blocks human cytochrome P450 2C19 | CYP2C19 Supersomes, luciferin-H EGE luminescence, 30 min | inhibition, % at 5 µM | actives 21% (n = 96,000) | AID 778;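 active means CYP2C19 inhibition above a set limit at 5 µM in the primary screen, cut at about 50% in these data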;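 further: plate controls were negative control wells for no effect and 2.5 mM tranylcypromine positive control for full effect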
* hit, by the source's call; x = not tested or not shown.

SMILES	sEH inhibitor	CYP2C19 act	sEH activator	CYP2C9 inhib	CYP2C9 activ	CYP2C19 inh
CCn1c(CNC(=O)COc2ccc(C(C)C)cc2)nnc1SCC(=O)Nc1ccccc1F	27	0.5	-26	71*	0.3	53*
O=C(O)COc1ccc(S(=O)(=O)c2ccc(OCC(=O)O)cc2)cc1	-12	1	10	-3	1	4
Cn1c(SCc2nc(-c3ccccc3)no2)nnc1-c1cccs1	11	x	-7	x	x	x
COc1ccc(C(=O)Nn2c(SCC(=O)NCC3CCCO3)nc3ccccc3c2=O)cc1 (stereo unspecified)	-2	0.8	1	60*	0.4	19
CC(C)=C1C2CCC1C1C(=O)N(NC(=O)COc3ccc(C(C)(C)C)cc3)C(=O)C21 (stereo unspecified)	0	0.9	3	31	0.7	12
CCOC(=O)CCc1nc2ccccc2[nH]1	7	0.3	-10	24	0.8	69*
CSC1=NC2(CCCCC2)C2=C(CCCC2)N1	x	1.1	x	-2	1	-7
CC(=O)N1CCc2cc(S(=O)(=O)NC(CC(C)C)C(=O)Nc3ccc4c(c3)OCCO4)ccc21 (stereo unspecified)	x	0.5	x	59*	0.4	49
Cc1ccc(S(=O)(=O)CC2CSc3nc(N)cc(=O)n32)cc1 (stereo unspecified)	x	0.7	x	-18	1.2	33
COCCNC(=O)c1onc(CSc2ccccc2F)c1C(=O)O	10	1	-8	7	0.9	-3
COc1ccc(NC(=O)NC2(C(=O)N3CCCCCC3)CCCCC2)cc1	x	0.7	x	60*	0.4	29
COC(=O)c1ccc(NC(=O)C(C)Oc2ccccc2)cc1 (stereo unspecified)	4	0.6	-2	84*	0.2	42
COc1ccc(/C=C2\N=C(SC)N(C)C2=O)cc1	-7	0.5	6	39	0.6	52*
Cc1ccc2[nH]c3c(c2c1)CN(C(=O)CN1CCN(c2cccc(C)c2C)CC1)CC3	3	0.5	1	89*	0.1	49
CCCC(=O)N1CCCC(c2nc(-c3cccs3)no2)C1 (stereo unspecified)	4	0.9	-2	18	0.8	6
CC(C)C1C(C#N)=C(N)SC(N)=C1C#N	13	0.3	-13	2	1	68*
COc1ccc(OC)c(NC(=O)C23CC4CC(C2)CC(n2cnc(Br)n2)(C4)C3)c1	3	0.3	0	-159	2.6*	72*
CCCn1nc(C(=O)NCC(C)(C)N2CCOCC2)c2ccccc2c1=O	3	0.9	-1	-2	1	13
COCc1c(C(=O)N2CCN(c3ccc(C(F)(F)F)cn3)CC2)oc2ccccc12	-9	0.2	9	7	0.9	80*
CCOc1ccc(-c2cc(CCCC(=O)NCc3ccc(C)cc3)no2)cc1	x	0.6	x	53*	0.5	36
COc1ccc(N(CC(=O)NCc2ccc3c(c2)OCO3)S(=O)(=O)c2c(C)nn(C)c2C)cc1	6	0.1	-2	16	0.8	87*
Nc1cc(-c2ccccc2)nn1S(=O)(=O)c1ccc(Br)cc1	1	0.9	-2	49	0.5	12
COc1ccc(S(=O)(=O)Nc2ccc(C(F)(F)F)cc2)cc1OC	-5	0	8	62*	0.4	99*
O=C(NCc1ccc(F)cc1)c1ccc(CS(=O)(=O)Cc2ccccc2F)o1	1	0.7	-1	-8	1.1	30
Cc1csc(NC(=O)CCn2c(=O)sc3ccccc32)n1	7	0.2	-8	-256	3.6*	79*
SMILES	sEH inhibitor	CYP2C19 act	sEH activator	CYP2C9 inhib	CYP2C9 activ	CYP2C19 inh
Cc1cnc(C(=O)Nc2nccs2)cn1	-1	1	2	-7	1.1	-2
CCOC(=O)C1CCN(C(=O)CN(Cc2ccc(Cl)cc2)S(C)(=O)=O)CC1	3	0.6	-2	18	0.8	42
CCN(CC)CCNC(=O)c1ccccc1C(=O)c1ncc[nH]1	-7	0.9	6	21	0.8	14
CC(NC(=O)NCCCn1ccnc1)(C(F)(F)F)C(F)(F)F	x	0.1	x	68*	0.3	91*
CC(C)(C)c1nn(-c2ccccc2)c2[nH]c(=O)c(CNCc3ccco3)cc12	5	0.7	-4	62*	0.4	28
CCOC(=O)N1CCC(NC(=O)CC(NS(=O)(=O)c2ccc(C)cc2)c2ccco2)CC1 (stereo unspecified)	x	0.5	x	59*	0.4	48
C=CCNc1nc(-c2ccc(OC)cc2OC)cs1	-3	0.4	4	-8	1.1	57*
O=C(NCc1ccccc1)C12CN(Cc3ccccc3)CC1C(c1cccc([N+](=O)[O-])c1)=NO2 (stereo unspecified)	-6	0.3	13	38	0.6	74*
C/C(N)=C(/C#N)C(=O)COC(=O)C1Cc2ccccc2CN1S(C)(=O)=O (stereo unspecified)	-6	0.9	6	18	0.8	6
O=C1Cc2ccccc2C(c2ccc(Br)cc2)N1 (stereo unspecified)	4	0	-6	71*	0.3	100*
CC1(C)C(=O)OC(C(=O)c2ccc(C(C)(C)C)cc2)C(C)(C)C1=O (stereo unspecified)	17	0.9	-16	40	0.6	5
CC1Cc2ccccc2N1C(=O)c1ccc2snnc2c1 (stereo unspecified)	-11	0.2	10	15	0.8	81*
CCC1Oc2ccc(C)cc2N(Cc2cccc(C)c2)C1=O (stereo unspecified)	-20	0.8	19	21	0.8	19
Cc1ccccc1NC(=O)Cn1nc(C(F)(F)F)cc1C1CC1	-7	0.3	8	-8	1.1	72*
CC(=O)N1CCN(c2ccc(NCc3ccc(C)s3)cc2)CC1	x	0.8	x	33	0.7	22
Cc1c(CN2CCN(c3cccc(C(F)(F)F)c3)CC2)c(=O)n(-c2ccccc2)n1C	-5	0.5	6	9	0.9	49
Cc1ccc(CN2C(=O)/C(=C3\SC(N4CCOCC4)=NC3=O)c3cc(Br)ccc32)cc1	x	1	x	41	0.6	2
Cc1ccc2nc(-c3ccc(NC(=O)CSc4ccccc4)cc3)[nH]c2c1	18	0.7	-18	59*	0.4	35
CCC/C(O)=C1\C(=O)CC(c2ccccc2)CC1=NC (stereo unspecified)	0	0.9	2	-24	1.2	7
COc1cc(S(=O)(=O)NC2CCCC2)c(OC)cc1Cl	-3	0	3	42	0.6	99*
COc1ccccc1CN(C)C(=O)C1COc2ccccc2O1 (stereo unspecified)	6	0	-5	47	0.5	98*
O=c1cc(-c2ccccc2)[nH]n1-c1ccc([N+](=O)[O-])cc1	-6	0.8	7	6	0.9	17
Cn1c(CN2CCN(CC#N)CC2)c(C#N)c2ccccc21	9	0.5	-8	-188	2.9*	48
O=C(COC(=O)CCc1c[nH]c2ccccc12)NC1CCS(=O)(=O)C1 (stereo unspecified)	-12	x	10	x	x	x
Cc1ccc(S(=O)(=O)c2c(C)nn(C(C)(C)C)c2OC(=O)c2cccs2)cc1	x	0.1	x	90*	0.1	94*
Cc1nc(N)nc(OCC(F)(F)C(F)F)c1Br	4	0.8	-1	21	0.8	19
